Compound activity as filed in PubChem BioAssay.
VCAM1 pot – enhances TNF alpha induced VCAM1 expression in HUVEC; HUVEC TNFa-stimulated VCAM-1 immunofluorescence, high-content imaging; scaled per plate to unstimulated/TNFa-only wells; activation, % at 2 µM; 0.19% of 93,000 active; AID 808;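 active = activation above the screen mean plus 3 SD, with well images confirming the hit on visual review, cut at about 28% in these data, passing the limit was not always enough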;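 note: signal is the number of cytoplasmic VCAM-1 stained grains per positive cell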
VCAM1 pot confirm – enhancers of VCAM1 induction in HUVEC – imaging, triplicate retest, confirmation. HUVEC TNFa-stimulated VCAM-1 immunofluorescence imaging. shares compounds with VCAM1 pot. activation, % at 2 µM. 230 tested, under 10 active;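 active = activation above 30% in triplicate retests at 2 µM, then confirmed by visual review of the well images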;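 note: scaled per plate between unstimulated and TNFa-stimulated DMSO control wells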
* = called active by the depositor; ? = inconclusive. This is one part of a sample in which hits are shown more often than they occur.

SMILES | VCAM1 pot | others
O=C(OCCCN=C1NS(=O)(=O)c2ccccc21)C1CC(=O)N(c2ccc(Cl)cc2)C1 (stereo unspecified) | 5
O=C(O)c1cn(C2CC2)c2cc(N3CCOCC3)c(F)cc2c1=O | -5
N#Cc1cc(Oc2ccccc2)c(-n2nnc3ccccc32)cc1C#N | 27
COc1ccccc1C(=O)NCc1ccccc1 | 22
CN(C)CCCN1C(=O)CSC1c1ccccc1 (stereo unspecified) | -7
Cc1cc(Cl)c(S(=O)(=O)Nc2ccc(Cl)cn2)cc1OCC(N)=O | 29
COc1ccc(CSc2nnnn2C)cc1F | -4
Cc1ccccc1CSCCNC(=O)CCSc1ccccc1 | 9
COc1cc(C2NC(=O)NC(C)=C2C(=O)OCC2CCCO2)ccc1O (stereo unspecified) | 9
CCN1CCN(C(c2cc(OC)c(OC)c(OC)c2)c2nnnn2C(C)C)CC1 (stereo unspecified) | -3
COc1ccc2oc(=O)c(C(=O)N3CCN(c4ccccc4)CC3)cc2c1 | 83* | VCAM1 pot confirm=-9
O=C(CN1C(=O)c2ccccc2C1=O)Nc1ccc(-c2nc3ccccc3o2)cc1 | 29
CCOc1ccccc1C1CC(c2ccc(F)cc2)Nc2nc(N)nn21 (stereo unspecified) | -10
CCOC(=O)c1cc2c(nc1N)CC(C)(CC)OC2 (stereo unspecified) | 2
O=C(NCCc1ccccc1F)[C@@H]1CSC2c3ccccc3C(=O)N21 (stereo partly specified) | 1
CCCn1nnc(NC(=O)COc2ccc(C3CCCCC3)cc2)n1 | 68* | VCAM1 pot confirm=-14
Cc1nccn1CC(O)COC1CCCCC1 (stereo unspecified) | ? | VCAM1 pot confirm=-20
COc1ccccc1C(=O)NC(C)C(c1cccs1)N1CCN(C)CC1 (stereo unspecified) | 21
Clc1ccc(CSc2cc3c(nn2)-c2ccccc2CC3)cc1 | -10
Cc1c2cccn2cc[n+]1C | -24
COc1ccc(N2C(=O)CC(n3c(CCCCO)nc4ccccc43)C2=O)cc1 (stereo unspecified) | 1
Cc1ccc(OCC(=O)Nc2ccc([N+](=O)[O-])cn2)cc1C | 1
CC1=CC(C)(C)N(C(=O)C(C)N2C(=O)c3ccccc3C2=O)c2ccc(C)cc21 (stereo unspecified) | -7
Cc1nc2sc(C(c3cccs3)N3CCC4(CC3)OCCO4)c(O)n2n1 (stereo unspecified) | 4
O=c1oc(-c2cccs2)nc2sc3c(c12)CCCCC3 | 37*
SMILES | VCAM1 pot | others
Cc1ccc(CNC(=O)CS(=O)CC(=O)O)cc1 (stereo unspecified) | 8
Cc1onc(-c2ccccc2Cl)c1C(=O)Nc1sc2c(c1C(N)=O)CCC(C)C2 (stereo unspecified) | 6
CCOC(=O)c1ccccc1-c1csc(NS(=O)(=O)c2ccc(Cl)cc2)n1 | -10
O=C(c1ccccc1)c1cc[n+]([O-])cc1 | 62* | VCAM1 pot confirm=-11
CCOC(=O)c1c(C)cccc1OCC(N)=O | -8
CN(C(=O)CSc1nc(N)nn1-c1ccccc1)c1ccccc1 | -7
O=C(CCN1CCc2ccccc21)c1ccc2c(c1)OCCO2 | 67* | VCAM1 pot confirm=0
Cc1cc(=O)oc2ccc(OCC(=O)N3CCC(C)CC3)cc12 | -37
CCOC(=O)c1cc(-c2ccc(OC)cc2F)nc2c1c(C)nn2CCC#N | 34* | VCAM1 pot confirm=-15
CCOC(=O)c1cc2nc(Nc3ccc(OC)cc3)sc2s1 | 29
CCOC(=O)N1CCC(NC(=O)c2ccc(OC)c(CN3CC(=O)N4CCCC4C3=O)c2)CC1 (stereo unspecified) | -22
COc1ccc(C(=O)c2ccc(N3CCN(C4CC(=O)NC4=O)CC3)cc2)cc1F (stereo unspecified) | -7
COc1ccc(C(=O)Nc2cccnc2)cc1S(=O)(=O)N1CCOCC1 | -5
COC(=O)c1ccc(C2C(C(C)=O)=C(O)C(=O)N2CCO)cc1 (stereo unspecified) | 2
Cc1cc(C)c2c(n1)sc1c(N3CCOCC3)ncnc12 | -61
COc1ccccc1C(=O)N/C(=C/c1ccc(Br)cc1)C(=O)NCC(=O)O | -8
O=C(NCc1ccccc1)c1ccc(C(=O)N(C2CCCCC2)C2CCCCC2)cc1 | 1
CC(=O)c1c(C(C)=O)c(C)n(-c2nc(-c3ccccc3)c(C)s2)c1C | -12
O=S(=O)(Cc1cc(Sc2ccc(Cl)cc2)nc(-c2ccccc2)n1)c1ccccc1 | 50* | VCAM1 pot confirm=-20
O=C(COc1ccc(S(=O)(=O)N2CCCCC2)cc1)NC1CCCCC1 | -4
